# Screening data deposited in PubChem by several laboratories.
# An excerpt weighted towards active compounds, which were near 2.8% of everything screened.
# Furin inh = human furin inhibition; inhibition, % at 20 µM or 30 µM; purified furin, fluorogenic substrate cleavage; 220,000 compounds, 0.061% hits; P09958; AID 463115; in the data active = inhibition above about 25%
# NCF1 inh = blocks human p47phox regulatory protein of NADPH oxidases. P14598. inhibition, % at 24.7 µM. p47phox/p22phox peptide binding, fluorescence polarization, 2 h. 220,000 compounds, 0.53% hits. AID 1274;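 active = inhibition above about 30%, limit read from the data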
# EP2 modulator = modulators of human EP2 prostaglandin E2 receptor | P43116 | induction, % at 25 µM | 260,000 compounds, 0.83% hits | EP2-expressing cells, cAMP HTRF FRET, PGE2 co-stimulation;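 active = compounds whose cAMP rise, as percent of the full-agonist control response, exceeds 60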;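 also: rat C6 glioma line stably carrying human EP2 under a CMV promoter; the protocol text gives 20 µM as final concentration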
# PGE2 EP2 inh = blocks the human prostaglandin E2 receptor EP2; P43116; C6 glioma cells expressing human EP2, cAMP TR-FRET; cells stimulated with saturating PGE2; inhibition, % at 25 µM; 260,000 compounds, 0.52% hits;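 active = percent inhibition above 40 after rounding to a whole number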;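 also: rat C6 glioma host cells with rolipram phosphodiesterase inhibitor present; the protocol text gives 20 µM as final concentration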
# Wee1 degr inh = inhibitors of human Wee1 degradation; P30291; HeLa Luc-Wee1K328M stability, luciferase luminescence; 100% = proteasome inhibitor MG132 effect; reporter increase, % at 5 µM; 220,000 compounds, 1.2% hits;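 active = activation above the mean of all tested compounds plus 3 SD, set per screening run, cut at about 8.8% in these data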;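 also: cells exposed to compound for 20 h before luminescence read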
# Target sequence (P30291 whole entry K328M): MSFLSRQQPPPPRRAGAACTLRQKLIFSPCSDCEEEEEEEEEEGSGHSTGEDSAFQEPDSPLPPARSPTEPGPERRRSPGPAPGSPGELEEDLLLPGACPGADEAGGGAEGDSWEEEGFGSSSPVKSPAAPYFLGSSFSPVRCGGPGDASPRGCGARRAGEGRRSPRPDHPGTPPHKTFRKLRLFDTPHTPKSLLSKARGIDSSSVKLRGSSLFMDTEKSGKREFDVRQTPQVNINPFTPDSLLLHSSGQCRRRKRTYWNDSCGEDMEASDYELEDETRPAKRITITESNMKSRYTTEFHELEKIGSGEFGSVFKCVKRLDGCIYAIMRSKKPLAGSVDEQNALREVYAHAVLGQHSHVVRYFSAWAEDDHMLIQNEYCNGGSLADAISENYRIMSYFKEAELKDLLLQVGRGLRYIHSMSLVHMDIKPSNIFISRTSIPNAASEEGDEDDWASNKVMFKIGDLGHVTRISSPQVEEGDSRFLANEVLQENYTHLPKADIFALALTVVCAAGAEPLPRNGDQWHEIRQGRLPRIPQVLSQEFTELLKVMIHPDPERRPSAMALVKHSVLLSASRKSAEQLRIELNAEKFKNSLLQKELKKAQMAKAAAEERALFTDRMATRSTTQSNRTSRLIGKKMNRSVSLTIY
# HSV replic up = increases HSV replication in cells | HSV replication augmentation in cells, fold increase | maximum fold increase | 220,000 compounds, 0.005% hits | AID 1956; in the data active = maximum fold increase above about 1.5; inconclusive = no clear call, values can overlap the other calls; tested in PC3 cells
# Numbers stand for hits; 0 = inactive; ? = inconclusive; - = not tested or not shown; + = active, no number.
SMILES,Furin inh,NCF1 inh,EP2 modulator,PGE2 EP2 inh,Wee1 degr inh,HSV replic up
C/C(CC(=O)Nc1ccc2c(c1)OCO2)=N\NC(=O)c1ccc(N)cc1,0,0,0,0,9.6,0
Cc1ccc(N/N=C(\Cc2nc3ccccc3[nH]2)c2ccccc2)cc1,0,0,0,0,16,0
CCOc1ccc(OCc2ccc(C(=O)N/N=C(\C)c3ccccn3)cc2)cc1,0,0,0,0,9.6,0
COc1ccc(-c2nnc(SCC(=O)N3c4ccccc4Sc4ccc(Cl)cc43)o2)cc1,-,-,0,0,-,-
C#CCOc1ccc(-c2nc3ccccc3s2)cc1OC,-,-,0,0,-,-
O=[N+]([O-])c1cccc(P(=O)(O)c2cccc([N+](=O)[O-])c2)c1,0,0,0,0,24.8,0
O=S(=O)(c1ccccc1)N1CCC(c2nc3ccccc3s2)CC1,-,-,0,0,-,-
O=C(NCCCn1ccnc1)c1ncoc1-c1ccccc1C(F)(F)F,-,-,0,0,-,-
CCCc1ccc(C(=O)NNc2ccccc2F)cc1,0,0,0,0,9.3,0
O=C(O)CSc1nc2ccccc2c2c1CCCC2,-,-,88.1,0,-,-
CCOc1ccccc1/C=C(\NC(=O)c1ccccc1)C(=O)NCCC(=O)O,0,0,0,0,0,0
NC(=O)c1c(NC(=O)c2cc3ccccc3o2)sc2c1CCC2,0,0,0,42,0,0
O=C1c2cccc3cccc(c23)C(=O)N1CCN1CCN(C(=S)Nc2ccc(Cl)cc2)CC1,0,32,0,0,0,0
CN(C)CC(CCCCC(CN(C)C)C(=O)c1ccccc1)C(=O)c1ccccc1 (centres undefined),0,0,0,0,0,0
C[C@@]12CC[C@@H]3[C@H](CCC4=CC(=O)CC[C@]43C)[C@H]1CC[C@H]2C(=O)Cn1cnc2c(=S)nc[nH]c21,-,-,0,40.8,-,-
COCCNC(=O)CSc1cc(-c2ccccc2)c2ccc(OC)cc2n1,0,0,63.4,0,0,0
CC(C)(O)P(C)(=O)c1ccccc1 (centres undefined),0,0,0,0,0,0
Cc1ccc(C(O)c2nc3ccccc3n2C(C)C)cc1 (centres undefined),0,71,0,-,0,-
NC(=O)CCn1c(=O)oc2ccccc21,0,67.9,0,0,0,0
CSc1ccccc1N=Cc1nc(-c2ccccc2)oc1O,0,0,61,0,0,0
CCc1ccc(/C=C2/Sc3ccccc3N(CC(=O)NCCCOC)C2=O)cc1,0,0,0,0,0,0
CCOC(=O)c1sc2nc(N3CCOCC3)c3c(c2c1N)CCCC3,0,0,0,0,0,0
COc1ccccc1NC(=O)Nc1nnc(-c2ccco2)s1,0,0,0,-,0,-
O=[N+]([O-])c1ccccc1/C=N/n1c(C2CCCCC2)n[nH]c1=S,0,0,0,0,0,0
CCNC(=O)c1cc2c(=O)n3cc(C)ccc3nc2n(CCN2CCOCC2)c1=N,-,-,0,0,-,-
SMILES,Furin inh,NCF1 inh,EP2 modulator,PGE2 EP2 inh,Wee1 degr inh,HSV replic up
CC1(C)Oc2ccc(C(=O)N3CCCC3)cc2N(CC(=O)N2CCCCC2)C1=O,-,-,0,0,-,-
Cc1sc2ncn(CC(=O)Nc3ccccc3C(C)C)c(=O)c2c1C,-,-,0,0,-,-
Cc1c(CN2CCc3c(nc(N4CCCC4)[nH]c3=O)C2)[nH]c2ccccc12,-,-,0,-,-,-
COCCNC(=O)C(C)N(c1ccc(OC)cc1)S(C)(=O)=O (centres undefined),0,0,0,0,10,0
COc1ccc(Cl)cc1NC(=O)C1CCN(C(=O)c2ccccc2Cl)CC1,-,-,0,0,-,-
CCc1ccc2oc(-c3cc(N)ccc3O)nc2c1,0,0,0,0,9.5,0
COc1ccc(C=O)cc1COc1ccc([N+](=O)[O-])c(C)c1,0,0,0,0,0,0
Cc1cc(C)c2nc3nc(C)c(C)cc3c(N)c2c1,0,35,0,0,0,0
Cc1ccc2oc(=O)c3cc(C(=O)NCCN4CCN(C)CC4)sc3c2c1,0,0,0,0,10.4,0
CC[C@H](C)C(=O)O[C@H]1CCC=C2C=C[C@H](C)[C@H](CC[C@@H]3C[C@@H](O)CC(=O)O3)[C@H]21,0,0,0,0,0,0
COc1ccc2cc(C#N)c(SCC(=O)NC3CCCCC3C)nc2c1 (centres undefined),-,-,76.9,0,-,-
COc1cc(/C=C2/C(=O)N(c3ccc([N+](=O)[O-])cc3)N=C2N2CCOCC2)ccc1O,0,0,0,0,8.9,0
Cc1ccc2[nH]c(=O)c(-c3noc(C)n3)cc2c1,-,-,0,0,-,-
CC(c1ccccc1F)n1cc(C(=O)NCC2CCCO2)nn1 (centres undefined),-,-,0,0,-,-
S=c1[nH]nc(C2CCCCC2)n1/N=C/c1ccc(Br)s1,0,0,63,0,0,0
CCOC(=O)/C=C(\C)Sc1cc(O)c2ccccc2c1O,0,0,0,69.3,0,0
Cc1cc2nc(SCC(=O)N(C)C)c3c(c2cc1C)CCCC3,0,0,61.6,0,0,0
Cn1c(=O)c2cc(S(=O)(=O)Nc3ccc4c(c3)OCO4)ccc2n(C)c1=O,0,65,0,0,0,0
COc1ccc(-c2ccccc2)cc1CN(Cc1ccc2c(c1)OCO2)CC(C)O (centres undefined),-,-,0,0,-,-
Cc1csc(SCC(=O)Nc2cccc3nsnc23)n1,0,144,0,0,0,0
CC(C)N1CCC(CNC(=O)Cn2ccc3ccc(F)cc32)CC1,-,-,0,0,-,-
O=C(NC1CCCCC1)[C@H]1C=CCN1C(=O)c1ccccc1F,-,-,0,0,-,-
CC(C)(C)OC(=O)N1CCC(C(=O)N[C@@H](Cc2ccccc2)C(=O)O)(c2ccccc2)CC1,0,0,0,0,0,0
Cc1ccc(/C=C2/C(=O)ON=C2c2ccccc2)o1,0,0,0,80,0,0
Cc1cc(C)n(-c2ccc(C(=O)N3CCC4(CC3)NC(=O)c3ccccc3O4)cc2)n1,-,-,0,0,-,-
SMILES,Furin inh,NCF1 inh,EP2 modulator,PGE2 EP2 inh,Wee1 degr inh,HSV replic up
Cn1cc(Br)c(C(=O)Nc2sc3c(c2C(N)=O)CCC3)n1,0,0,0,40,0,0
COc1cc(NC(=O)COc2ccccc2[N+](=O)[O-])ccc1NC(=O)c1cccs1,0,52,0,0,0,0
CCc1nc(SC(C)C(=O)Nc2ccccc2)n[nH]1 (centres undefined),-,-,0,0,-,-
CCSc1ncc(/C=N/Nc2ccc([N+](=O)[O-])cc2)n1C,0,0,0,0,9.6,0
O=C(Nc1cnn(C23CC4CC(CC(C4)C2)C3)c1)c1cnn2c(C(F)(F)F)cc(-c3ccco3)nc12,0,32.6,0,0,0,0
O=C(NCCN1CCOCC1)c1ccc2c(c1)N(Cc1cccc(F)c1)C(=O)c1ccccc1S2,0,0,0,0,0,0
CN(C)c1ccc(/C=C/c2cccc[n+]2[O-])cc1,0,0,0,0,9.9,0
O=C(NCc1c(Cl)cccc1Oc1ccccc1)c1ccccc1,0,0,63,0,0,0
CCC(c1nnnn1C(C)(C)C)N(Cc1cc2cc(C)ccc2[nH]c1=O)C1CCCCC1 (centres undefined),-,-,75.1,0,-,-
COCCn1nnnc1C(c1cc2cc(C)cc(C)c2[nH]c1=O)N(Cc1cccnc1)Cc1ccco1 (centres undefined),-,-,0,0,-,-
CCCC(c1nnnn1Cc1ccco1)N(Cc1cc2cc(C)cc(C)c2[nH]c1=O)C1CCCC1 (centres undefined),-,-,0,0,-,-
O=C(COC(=O)c1ccc(F)cc1)Nc1cc(S(=O)(=O)N2CCOCC2)ccc1N1CCCC1,0,0,0,0,0,0
O=C1c2cccc3cccc(c23)C(=O)N1OS(=O)(=O)c1ccc(Br)cc1,0,0,0,0,0,0
